Source: PubChem
In the library only some 10% were active in any assay of this set; here they are far more common.
hNpr1 antagonist: human Npr1 receptor antagonism; P16066; HEK293 hNpr1 GloSensor cGMP, ANP-stimulated luminescence; Potency, µM (titrated, usually from 46.3 µM), most hits filed as inhibitors; 1.6% of 76,000 active; calls by dose curve; further: nearly all actives have a fitted effect of over 60% in size
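Compound pre-incubated 30 min at room temperature on GloSensor-loaded HEK293 cells stably carrying hNpr1 and the pGS-40F cGMP biosensor. Stimulation uses hNppA at 0.1 nM final; luminescence is taken at baseline and 20 min post-agonist.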
NIH3T3 tox: NIH 3T3 cell cytotoxicity; AID 1345082; NIH 3T3 viability, CellTiter-Glo ATP luminescence, 48-72 h; Potency, µM (doses to about 96.7 µM), actives largely listed as inhibitors; 4.3% of 94,000 active; further: nearly all actives have a fitted effect of over 55% in size
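Cytotoxicity is measured as loss of cellular ATP: NIH 3T3 cells (400/well) are exposed to compound for 48 or 72 hr at 37 °C, then CellTiter-Glo luminescence is imaged after 10 min at room temperature.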
FLuc inh-1: inhibitors of firefly (Photinus pyralis) luciferase | P08659 | purified P. pyralis luciferase, luminescence, biochemical | Potency, µM (series often up to 115 µM), hits mostly inhibitors | 2.5% of 76,000 active | AID 1347043; further: nearly all actives have a fitted effect of over 65% in size
Target sequence (P08659 whole entry, looked up): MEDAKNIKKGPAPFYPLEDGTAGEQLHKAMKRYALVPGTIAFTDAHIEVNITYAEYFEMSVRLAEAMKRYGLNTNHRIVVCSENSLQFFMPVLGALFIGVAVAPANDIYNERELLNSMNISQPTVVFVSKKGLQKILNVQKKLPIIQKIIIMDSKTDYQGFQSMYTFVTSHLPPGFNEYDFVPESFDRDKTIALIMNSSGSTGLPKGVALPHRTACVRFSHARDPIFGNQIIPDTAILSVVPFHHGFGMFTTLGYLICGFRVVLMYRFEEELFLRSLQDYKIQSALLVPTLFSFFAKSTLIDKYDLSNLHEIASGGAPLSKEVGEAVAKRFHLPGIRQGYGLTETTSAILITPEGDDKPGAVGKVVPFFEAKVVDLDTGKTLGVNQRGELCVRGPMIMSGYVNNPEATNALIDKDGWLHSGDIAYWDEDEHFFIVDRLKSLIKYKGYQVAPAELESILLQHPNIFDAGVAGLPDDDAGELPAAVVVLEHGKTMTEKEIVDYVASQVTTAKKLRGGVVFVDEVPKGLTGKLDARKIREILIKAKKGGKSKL
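Biochemical qHTS: compound (6-point titration) added to 10uM D-luciferin plus 10uM ATP in Tris acetate pH 7.5 buffer with Mg, Tween-20 and BSA, then purified enzyme at 10nM; light output imaged.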
GPT2 inhibitor: GPT2 alanine aminotransferase inhibition | Q8TD30 | Potency, µM (highest dose often 57.7 µM), hits mostly inhibitors | Recombinant GPT2, coupled pyruvate oxidase/HRP Amplex Red fluorescence | AID 1671188 | 0.25% of 100,000 active; further: nearly all actives have a fitted effect of over 60% in size
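Fluorescence read-out: pyruvate from GPT2 turnover coupled to pyruvate oxidase, HRP and Amplex Red (0.2mM ThPP, 0.2U/mL PO and HRP, 50uM Amplex final). Substrates 250uM a-KG, 2mM L-alanine; enzyme 10ng/uL; 30 min RT.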
HEK cytotox: kills HEK 293 cells; HEK 293 viability, ATP luminescence (CellTiter-Glo), 48-72 h; Potency, µM (series often up to 115 µM), actives largely listed as inhibitors; 6.6% of 94,000 active; further: nearly all actives have a fitted effect of over 60% in size
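HEK 293 cells seeded at 250 cells/well were exposed to compound for 48 or 72 hr at 37 degree Celsius. Viability taken as ATP content by CellTiter-Glo luminescence.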
FLuc SDR -ATP: stabilizes firefly luciferase without ATP; 7.8% of 1,300 active; shares compounds with FLuc inh-1; Purified FLuc-C-HiBiT, Nano-Glo HiBiT luminescence, no ATP; AID 1963318; Potency, µM (titrated, usually from 32.7 µM), most hits filed as activators; further: nearly all actives have a fitted effect of over 55% in size
FLuc SDR ATP: firefly luciferase binding stabilization, ATP added; shares compounds with FLuc inh-1; purified FLuc-C-HiBiT + ATP, HiBiT complementation luminescence; Potency, µM (highest dose often 32.7 µM), hits mostly activators; 8.7% of 1,300 active; AID 1963319;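 further: signal reports ligand binding via conformational change of the enzyme rather than luciferase catalysis; nearly all actives have a fitted effect of over 55% in size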
FLuc inh-2: inhibitors of firefly luciferase enzymatic activity; AID 1963320; 42% of 1,300 active; shares compounds with FLuc inh-1; Potency, µM (top dose mostly 32.7 µM), actives largely listed as inhibitors; purified FLuc-C-HiBiT enzyme, luciferin luminescence; further: nearly all actives have a fitted effect of over 70% in size
Each line names hits and unclear results; the compound was inactive in the other large screens (follow-up assays come after a bar, where shown). Unless noted, the call rests on the fitted dose curve; in most records, active means well fitted curve in the direction sought with a large enough effect; inconclusive means small, poorly fitted or top-dose-only effect, or another doubt; inactive means no such curve, though single readings can be large; an effect the other way counts as inactive or inconclusive.

Cc1cccc(OCC(=O)N2CCN(Cc3ccc(=O)n(C)c3)CC2)c1	none
COc1ccc(-c2cc([C@H]3CN4CC[C@H]3C[C@@H]4COC(=O)NC3CCCCC3)nc(C)n2)cc1	none
COc1ccccc1N1CCN(C(=O)[C@H]2CN3CCC2C[C@@H]3Cn2cc(-c3ccccc3)nn2)CC1 (stereo not given in full)	HEK cytotox 45µM
CC(=O)N1CC2(CCCN2Cc2ccccn2)Cc2ccccc21 (stereo not given)	none (no result: hNpr1 antagonist, FLuc inh-1)
COc1cc2c(cc1OCc1ccccc1)N(C(=O)C(C)C)CC21CCN(C)CC1	NIH3T3 tox 89µM, HEK cytotox inconclusive
COCCC(=O)N1[C@H]2CC[C@@H]1c1cnc(C)nc1C2	none
COc1cc2c(cc1OCc1ccccc1)N(C(=O)c1ccc3[nH]ccc3c1)CC21CCN(C)CC1	NIH3T3 tox 22µM, HEK cytotox 35µM
COc1cc(NC(=O)OC[C@H]2C[C@@H]3CCN2C[C@@H]3c2cc(-c3ccc(N(C)C)cc3)nc(C)n2)cc(OC)c1	hNpr1 antagonist inconclusive, NIH3T3 tox 7.9µM, FLuc inh-1 inconclusive, HEK cytotox 5.6µM
Clc1ccc([C@]23CNC[C@H]2C3)cc1Cl	none (no result: hNpr1 antagonist, NIH3T3 tox, FLuc inh-1, HEK cytotox)
COc1cc2c(cc1Oc1ccccc1)NC(=O)C21CCN(C(=O)c2scnc2C)CC1	NIH3T3 tox inconclusive, GPT2 inhibitor inconclusive, HEK cytotox 45µM
COc1cc2c(cc1-c1ccc(CO)cc1)NC(=O)C21CCN(C)CC1	none (no result: hNpr1 antagonist, NIH3T3 tox, FLuc inh-1, GPT2 inhibitor, HEK cytotox) | FLuc SDR -ATP inactive | FLuc SDR ATP inactive | FLuc inh-2 inconclusive
COc1ccc(C(=O)N2C[C@@H]3C[C@H](C2)c2c(NC(=O)CSC)ccc(=O)n2C3)cc1	none
CC(=O)N1CCC2(C1)N=C(c1cccnc1)C(=O)N2 (stereo not given)	none
CN1CCNc2cc(Nc3ccc(F)cc3)ncc2C1	NIH3T3 tox inconclusive, FLuc inh-1 3.2µM, HEK cytotox inconclusive | FLuc SDR -ATP inactive | FLuc SDR ATP inactive | FLuc inh-2 20µM
COCC(=O)N1CCC2(CC1)C(=O)Nc1cc(Oc3ccccc3)c(OC)cc12	HEK cytotox inconclusive
Cc1nc(-c2ccc(N(C)C)cc2)cc([C@H]2CN3CC[C@H]2C[C@@H]3CNC(=O)c2ccco2)n1	NIH3T3 tox inconclusive, FLuc inh-1 inconclusive, HEK cytotox inconclusive
COc1cc2c(cc1OCc1ccccc1)N(C(=O)C1CCC(C)CC1)CC21CCN(C)CC1 (stereo not given)	NIH3T3 tox 20µM, HEK cytotox 28µM
CC(C)CN1CCNc2cc(-c3ccccc3)ncc2C1	NIH3T3 tox inconclusive, FLuc inh-1 4µM, HEK cytotox inconclusive | FLuc SDR -ATP inactive | FLuc SDR ATP inactive | FLuc inh-2 inconclusive
Cc1nc(-c2cccs2)cc([C@H]2CN3CC[C@H]2C[C@@H]3COC(=O)NC2CCCCC2)n1	NIH3T3 tox 45µM, HEK cytotox 45µM
CC(C)(C)CC(=O)N1C[C@@H]2C[C@H](C1)c1ccc(NC(=O)c3ccco3)c(=O)n1C2	none
COc1ccc(NC(=O)OC[C@H]2C[C@@H]3CCN2C[C@@H]3c2cc(-c3ccc(N(C)C)cc3)nc(C)n2)cc1	NIH3T3 tox 16µM, HEK cytotox 18µM
Cc1ccc(-c2ccccc2CN2CCN(C(=O)Cc3ccccn3)CC2)cc1Cl	NIH3T3 tox 25µM, HEK cytotox inconclusive (no result: hNpr1 antagonist, FLuc inh-1)
CC(=O)NC[C@H]1C[C@@H]2CCN1C[C@@H]2c1cc(-c2ccccc2)nc(C)n1	NIH3T3 tox inconclusive
CC[C@H]1CN2CC[C@H]1C[C@@H]2CNC(=S)Nc1ccc(N(C)C)cc1	GPT2 inhibitor 8.9µM, HEK cytotox inconclusive
COc1cc2c(cc1OCC1CC1)NC(=O)C21CCN(C(=O)c2cccnc2)CC1	NIH3T3 tox 25µM
FC(F)(F)CN1C2CCC1CN(c1nccs1)C2	none (no result: hNpr1 antagonist, FLuc inh-1)
COc1cc2c(cc1OCc1ccccc1)N(C(=O)c1ccnn1C)CC21CCN(C)CC1	NIH3T3 tox inconclusive, HEK cytotox inconclusive
O=C(NC[C@H]1C[C@@H]2CCN1C[C@@H]2CN1C[C@@H]2C[C@H](C1)c1cccc(=O)n1C2)Nc1ccccc1	none
COc1cc2c(cc1OCc1ccccc1)N(C(=O)c1cccc(N(C)C)c1)CC21CCN(C)CC1	NIH3T3 tox 11µM, HEK cytotox inconclusive
COc1cc2c(cc1OCC1CC1)NC(=O)C21CCN(C(=O)CCc2cccnc2)CC1	NIH3T3 tox inconclusive
C[C@]12CC[C@@H](O)C[C@@H]1CC[C@@H]1[C@@H]2CC[C@]2(C)C(=O)[C@@H](Br)C[C@@H]12	none (no result: hNpr1 antagonist, NIH3T3 tox, FLuc inh-1, HEK cytotox)
C=CCN(C)C(=O)[C@H]1CN2CCC1C[C@@H]2Cn1cc(-c2ccc(C(C)(C)C)cc2)nn1 (stereo not given in full)	NIH3T3 tox inconclusive, FLuc inh-1 inconclusive, HEK cytotox 100µM
COc1cc2c(cc1OCc1ccccc1)NC(=O)C21CCN(Cc2nccs2)CC1	NIH3T3 tox inconclusive, FLuc inh-1 inconclusive, GPT2 inhibitor inconclusive, HEK cytotox inconclusive
Cc1nc(-c2ccc(N(C)C)cc2)cc([C@H]2CN3CC[C@H]2C[C@@H]3COC(=O)Nc2ccccc2)n1	NIH3T3 tox 4µM, HEK cytotox inconclusive
C=C[C@H]1CN2CC[C@H]1C[C@@H]2CNC(=O)Nc1ccc(C(C)(C)C)cc1	NIH3T3 tox 35µM, HEK cytotox 32µM
C[C@@H]1O[C@H](C[N+](C)(C)C)CS1	none (no result: hNpr1 antagonist, NIH3T3 tox, FLuc inh-1, HEK cytotox)
CN1CCNc2cc(Nc3ccc(F)c(Cl)c3)ncc2C1	hNpr1 antagonist inconclusive, NIH3T3 tox 50µM, FLuc inh-1 0.79µM, HEK cytotox inconclusive | FLuc SDR -ATP inactive | FLuc SDR ATP inactive | FLuc inh-2 13µM
COc1cc2c(cc1Oc1ccccc1)NC(=O)C21CCN(C(=O)c2cccnc2)CC1	NIH3T3 tox inconclusive, HEK cytotox 56µM
CC(C)CN(Cc1cccnc1)C1CN(C(=O)COc2ccc(F)cc2)C1	NIH3T3 tox 32µM, HEK cytotox inconclusive
O=[S+]1([O-])NCC2(CCN(Cc3cccnc3)C2)Nc2ccccc21 (stereo not given)	none
